# Most compounds without a hit are left out; they make up all but 1.4% or so of the library.
# PrPC TRFRET: reduces human prion protein on the cell surface | hit rate 0.43% among 370,000 | AID 720596 | inhibition, % at 13.8 µM | cell surface PrPC, TR-FRET read-out; in the data active means inhibition above about 24%; further: 0% = median of the test wells and 100% = reference compound wells
# RecA intein inh: Mtb RecA intein splicing inhibition; AID 2221; inhibition, % (test concentration not listed); hit rate 0.75% among 290,000; cell-free RecA intein splicing, fluorescence; P9WHJ3; in the data active means inhibition above about 30%; inconclusive means no clear call, values can overlap the other calls;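 further: 0% = vehicle wells and 100% = reference inhibitor control wells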
# BJeLR lethal: kills HRASV12-expressing BJeLR cells. BJeLR (HRASV12) viability, CellTiter-Glo ATP luminescence, 48 h. inhibition, % (no concentration beside the values). hit rate 0.17% among 300,000. AID 1554; in the data active means inhibition above about 50%; inconclusive means no clear call, values can overlap the other calls
# PrP UTR inh: suppresses PrP 5' UTR mRNA reporter expression; cell-based PrP 5' UTR mRNA reporter, plate reader; inhibition, % (no concentration beside the values); hit rate 0.35% among 340,000; AID 488862; in the data active means inhibition above about 52%; further: 0 = median of the neutral control wells
# Mtb hypoxia rep: Mtb hypoxia fluorescent reporter inhibition. hit rate 0.1% among 300,000. fluorescence inhibition, % (no concentration beside the values). M. tuberculosis hypoxia-regulated fluorescent reporter, fluorescence; in the data active means fluorescence inhibition mostly above about 23%, no sharp cut-off; inactive means mostly below about 17%
# SARS 3CLpro inh: SARS-CoV 3CLpro protease inhibition | P0C6X7 | hit rate 0.14% among 290,000 | recombinant SARS-CoV 3CLpro, quenched FRET peptide cleavage | inhibition, % at 6 µM | AID 1706; in the data active means inhibition above about 12%
# PrP 5UTR single: prion 5' UTR mRNA inhibition, cherry-pick retest | shares compounds with PrP UTR inh | cell-based prion protein 5' UTR reporter, plate reader | inhibition, % at 2.5 µM | hit rate 48% among 1,100 | AID 504592; in the data active means inhibition above about 54%; inconclusive means no clear call, values can overlap the other calls
# * = called active by the depositor; ? = inconclusive; . = no result shown.
SMILES,PrPC TRFRET,RecA intein inh,BJeLR lethal,PrP UTR inh,Mtb hypoxia rep,SARS 3CLpro inh,PrP 5UTR single
COc1ccc(OC)c(-c2nnc3n2N=C(c2ccc(OC)c(OCC4CC4)c2)CS3)c1,.,.,.,67*,-1,.,93*
CNC(C)Cc1ccccc1Sc1ccc(O)cc1 (stereo not given),-7,-7,-2,-74,-1,4,.
CCCN1CCN(CC(=O)Nc2nnc(C)s2)CC1,1,0,0,52*,7,1,-7
CC1CN(C(C)CO)C(=O)c2cc(NC(=O)Cn3cnnn3)ccc2OC1CN(C)Cc1ccc(Oc2ccccc2)cc1 (stereo not given),.,.,.,.,11,.,.
CCOC(=O)c1c(C)[nH]c(C(=O)OCCOc2ccccc2C)c1C,-6,0,-5,81*,-1,-5,-60
CC1OC(OC2CC(O)C3(CO)C4C(O)CC5(C)C(C6=CC(=O)OC6)CCC5(O)C4CCC3(O)C2)C(O)C(O)C1O (stereo not given),-5,.,.,91*,.,.,93*
CCOC(=O)c1c(N)sc2c1CCC(CC)C2 (stereo not given),-2,-3,0,-16,5,0,.
CCOC(=O)C1C2COc3ccc(OC)cc3C2N2C(=O)CN(CC3CCCO3)C(=O)[C@@]12C (stereo not given in full),.,.,.,.,-1,.,.
CC(C)(C)C(=O)ON=C(N)c1ccc(Oc2cc(Cl)cc(Cl)c2)c([N+](=O)[O-])c1,.,.,.,.,1,.,.
COc1ccc(C(=O)NCCCNC(=O)c2cc3ccccc3[nH]2)cc1OC,2,0,-3,78*,7,-1,-8
Cn1c2ccccc2c(=O)c2cc(C#CC3(O)CCCCC3)ccc21,-3,-107,12,65*,8,-6,34
CC1CN(C(C)CO)C(=O)c2cccc(NC(=O)C3CC3)c2OC1CN(C)Cc1ccc(Oc2ccccc2)cc1 (stereo not given),.,.,.,.,6,.,.
O=C(c1cnn2ccccc12)N1CCCc2ccccc21,5,2,-5,60*,0,-5,32
CN(C)c1nc(N(C)C)nc(N(C#N)CN2C(=O)c3ccccc3S2(=O)=O)n1,-3,-4,5,-11,12,2,.
Cc1ccc(-c2cc3c(nn2)-c2ccccc2C3=O)cc1,-9,12,20,76*,0,-4,82*
O=C(NCc1ccc2c(c1)OCO2)C1CCCN(S(=O)(=O)c2cccc3cccnc23)C1 (stereo not given),9,1,0,78*,.,-5,?
Cc1cc(C(=O)COc2cccnc2[N+](=O)[O-])c(C)n1-c1ccccc1,6,-2,19,58*,.,-2,?
Cc1c(C(=O)OCCOC(C)C)[nH]c2c1C(=O)CC(c1ccco1)C2 (stereo not given),.,0,36,66*,.,-1,90*
Nc1cc(=O)[nH]c(SCCSc2cc(Cl)ccc2Cl)n1,11,-1,-13,58*,10,0,39
O=C(OCC(F)(F)F)c1cccc(COc2ccc3ccccc3c2)c1,-4,10,-6,63*,.,-3,66*
COc1ccc(C2C=CCN(C(=O)c3ccccc3)C(C)C(=O)N2Cc2ccc(F)cc2)cc1 (stereo not given),.,.,.,.,-1,.,.
Nc1ccc(Oc2cccc(Oc3ccc(N)cc3)c2)cc1,10,2,-5,67*,.,2,75*
CCOC(=O)c1ccc(NC(=O)c2nc(S(=O)(=O)Cc3ccccc3)ncc2Cl)cc1,1,27,22,-5,.,0,.
O=C(C1=CC(c2ccc(C(F)(F)F)cc2)CC(OCCCCO)O1)N1CCN(Cc2ccc3c(c2)OCO3)CC1 (stereo not given),.,.,.,.,7,.,.
C(=NNc1ccccn1)c1ccc(N2CCOCC2)cc1,.,.,.,.,12,.,.
SMILES,PrPC TRFRET,RecA intein inh,BJeLR lethal,PrP UTR inh,Mtb hypoxia rep,SARS 3CLpro inh,PrP 5UTR single
COC(=O)C1CC(c2ccccc2)C(C)C1(C)C (stereo not given),.,.,.,.,-1,.,.
O=S(=O)(Cc1cc(-c2ccccc2)no1)c1ccccc1,1,-2,-4,51*,14,-2,5
COC(=O)CSc1nc2sc3c(c2c(=O)n1-c1ccc(OC)cc1)CCN(C)C3,-8,-2,13,-10,9,-4,.
CN(C)C(=O)C[n+]1ccc(C=NO)cc1,.,.,.,.,-4,.,.
O=C(NC1CCCCC1)c1n[nH]c2c1CCCCC2,4,.,.,79*,.,.,59*
CC(=O)c1ccc(NC=CC(=O)c2ccc(C)cc2)cc1,.,.,.,.,-1,.,.

# Bioassay records: PubChem, several laboratories
